p97 inhibitor = blocks human p97 ATPase activity | P55072 | recombinant p97 ATPase, Kinase-Glo ATP luminescence, 3 h | inhibition, % at 8 µM | 220,000 compounds, 0.42% hits | AID 1481; in the data active = inhibition above about 15%
Target sequence (P55072 whole entry, looked up): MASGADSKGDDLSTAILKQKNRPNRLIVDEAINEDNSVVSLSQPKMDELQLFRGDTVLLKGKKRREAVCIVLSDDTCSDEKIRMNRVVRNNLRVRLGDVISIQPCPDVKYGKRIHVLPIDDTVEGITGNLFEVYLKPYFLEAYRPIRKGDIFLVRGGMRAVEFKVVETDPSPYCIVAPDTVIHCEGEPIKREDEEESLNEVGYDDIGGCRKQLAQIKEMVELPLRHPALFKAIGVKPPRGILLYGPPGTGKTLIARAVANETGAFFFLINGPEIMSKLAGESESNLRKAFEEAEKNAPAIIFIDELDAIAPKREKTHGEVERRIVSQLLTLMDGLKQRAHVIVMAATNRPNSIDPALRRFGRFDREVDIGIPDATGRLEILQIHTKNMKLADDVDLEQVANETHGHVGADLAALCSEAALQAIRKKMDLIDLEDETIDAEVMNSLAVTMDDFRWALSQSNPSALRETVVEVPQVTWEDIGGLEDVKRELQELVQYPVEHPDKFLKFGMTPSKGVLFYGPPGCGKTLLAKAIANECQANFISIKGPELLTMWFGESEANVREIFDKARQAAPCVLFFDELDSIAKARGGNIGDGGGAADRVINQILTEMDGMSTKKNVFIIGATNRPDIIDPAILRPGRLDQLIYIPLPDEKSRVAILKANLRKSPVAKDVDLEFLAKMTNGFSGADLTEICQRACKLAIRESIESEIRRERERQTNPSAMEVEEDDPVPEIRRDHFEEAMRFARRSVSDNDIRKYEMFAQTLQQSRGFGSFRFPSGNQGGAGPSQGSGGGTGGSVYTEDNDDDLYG
DTT redox prof = compounds producing H2O2 with reducing agent – biochemical, NIH compound library profiling, artefact control for MLSCN library redox annotation, primary screen; DTT-dependent redox cycling H2O2, phenol red/HRP absorbance; 100% = 100 µM peroxide control, 0% = buffer; activation, % at 10 µM; 200,000 compounds, 0.03% hits;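 active = activation of at least 50% relative to the plate's high and low controls in the primary single-dose screen; inactive = activation below 50%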;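 note: compound incubated with DTT at 0.8 mM final as the reducing agent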
LYPLA2 counter = LYPLA2 (human) inhibition in PME1 counter-screen; recombinant LYPLA2, FP-Rh probe fluorescence polarization; inhibition, % at 5.9 µM; 320,000 compounds, 0.38% hits;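 active = inhibition above the screen-wide mean plus 3 SD, limit set per campaign, cut at about 26% in these data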
LYPLA1 counter = blocks human lysophospholipase 1, a PME1 counter-screen; recombinant LYPLA1, FP-Rh probe fluorescence polarization; inhibition, % at 5.9 µM; 320,000 compounds, 0.16% hits; AID 2174;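 active = inhibition above the mean of all tested compounds plus 3 SD, set per campaign, cut at about 14% in these data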;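 note: inhibitors block serine hydrolase probe labeling of LYPLA1 so polarization falls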
LYPLA1 confirm = counter-screen for PME1 inhibitors: confirmation of human LYPLA1 inhibitors. shares compounds with LYPLA1 counter. recombinant LYPLA1, FP-Rh probe fluorescence polarization. inhibition, % at 5.9 µM. 480 compounds, 69% hits;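 active = mean inhibition across replicates above the hit cutoff set in the primary screen, cut at about 15% in these data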;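 note: loss of FP-Rh probe labeling of LYPLA1 seen as lower polarization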
A number is an active result; 0 = inactive; - = no result shown. Most compounds without a hit are left out; they make up all but 0.74% or so of the library.

SMILES | p97 inhibitor | DTT redox prof | LYPLA2 counter | LYPLA1 counter | LYPLA1 confirm
CC(C)Sc1nnc([C@H](Cc2c[nH]c3ccccc23)NC(=O)OC(C)(C)C)o1 | 0 | 0 | 0 | 46 | 0
CN(CCCC1CCCC1)C(=O)c1cc(COc2ccc(F)c(F)c2)on1 | - | - | 0 | 16 | 28
CC1=CN2C(=N)/C(=C/c3ccc([N+](=O)[O-])o3)C(=O)N=C2S1 | 0 | 0 | 0 | 17 | 0
CCN(CC)C(=O)CSc1nnc2nnc3cc(OC)ccc3n12 | 0 | - | 0 | 0 | -
CCN1C(=O)c2cccc3c(N)ccc(c23)C1=O | - | - | 0 | 15 | 0
Cn1c(=O)[nH]c2nnc(-c3ccc(Cl)c(Cl)c3)nc2c1=O | 0 | - | 0 | 14 | 24
COc1ccc2c(c1)CCc1c(C(=O)N3CCCc4ccccc43)noc1-2 | 0 | 0 | 0 | 34 | 35
O=C(NNC(=S)NCc1ccco1)c1ccc(S(=O)(=O)N2CCOCC2)cc1 | 0 | 0 | 0 | 0 | -
COc1cc(NC(=O)Nc2ccc(Cl)c(Cl)c2)c(C(=O)O)cc1OC | 0 | - | 0 | 20 | 18
Cn1c(=O)c2cc(NCc3ccccc3)nnc2n(C)c1=O | 0 | 0 | 0 | 19 | 0
CCc1ccc(OCC(=O)Nc2cccc3c2CCCC3)cc1 | 0 | 0 | 0 | 0 | -
O=C(Nc1ccncc1)c1ccc2c(c1)C(=O)N(C1CCCCC1)C2=O | 0 | 0 | 52 | 26 | 31
Cc1ccccc1OCC(=O)OCC(=O)c1ccc(OC(=O)c2ccccc2)cc1 | 0 | 0 | 0 | 0 | -
CN(C)C=Nc1c(Br)cc(Br)c2nonc12 | 0 | 0 | 0 | 14 | 0
Cc1nn(C)c(C)c1N1C(=O)c2cccc3c(N)ccc(c23)C1=O | 0 | 0 | 0 | 0 | -
CCCCC1OC23CCCCC2C(C#N)(C#N)C1(C#N)C(=N)O3 (centres undefined) | 0 | 0 | 0 | 15 | 0
NC(N)=NC(N)=Nc1cccc2ccccc12 | 0 | - | 0 | 0 | -
CN(C)C=Nc1nonc1-c1ccccc1 | 0 | - | 0 | 0 | -
O=C(NC1CCS(=O)(=O)C1)c1cccnc1 (centres undefined) | 0 | 0 | 0 | 0 | -
O=C(Nc1cccc2ncccc12)c1cccc(F)c1 | 0 | 0 | 0 | 0 | -
COc1cc(CNCCCN2CCOCC2)c(Br)cc1OCC(=O)Nc1ccccc1C | 0 | 0 | 0 | 17 | 0
O=C(CN1CCN(C(=O)c2ccccc2)CC1)Nc1cc(S(=O)(=O)N2CCCC2)ccc1Cl | - | - | 0 | 78 | 81
O=C(CSc1cn[nH]n1)Nc1ccccc1C(F)(F)F | - | - | 0 | 0 | -
Cc1nc2ccc(C(=O)Nc3cccc([N+](=O)[O-])c3)cc2s1 | 0 | 0 | 0 | 15 | 22
Cn1c(O)c(/C=N/NC(=O)c2cc3ccccc3cc2O)c2ccccc21 | - | - | 0 | 15 | 16
SMILES | p97 inhibitor | DTT redox prof | LYPLA2 counter | LYPLA1 counter | LYPLA1 confirm
Cc1cc(C)n(CC(O)CN2c3ccccc3Sc3ccccc32)n1 (centres undefined) | 0 | 0 | 0 | 0 | -
CC(C)(C)OC(=O)N[C@@H](Cc1c[nH]c2ccccc12)c1nnc(SCC(N)=O)o1 | 0 | 0 | 0 | 0 | -
COc1cc2c(cc1NC(=O)CSc1nnc(Cc3cccs3)n1Cc1ccco1)oc1ccccc12 | 0 | 0 | 0 | 0 | -
COc1ccc(/C=C2/Sc3ccc(C(=O)NCCCN4CCOCC4)cc3NC2=O)cc1OC | - | - | 0 | 37 | 67
O=C1CCN(C(=O)/C=C/c2ccccc2)c2ccccc21 | 0 | 0 | 0 | 15 | 23
CC(C)(C)c1cc(/C=C2\NC(=O)NC2=O)cc(C(C)(C)C)c1O | - | - | 0 | 0 | -
COc1ccc([N+](=O)[O-])cc1NC(=O)C(C)N1CCN(C(=O)c2ccco2)CC1 (centres undefined) | 0 | 0 | 0 | 16 | 22
COCCN(C(=O)Nc1ccccc1OC)c1nc2ccccc2s1 | - | - | 0 | 0 | -
CN(C)c1ccc(/C=C(\C#N)C(=O)NCc2ccco2)cc1 | 0 | 0 | 0 | 22 | 0
O=C(CCCN=C1NS(=O)(=O)c2ccccc21)OCC(=O)c1ccc(F)cc1 | - | - | 0 | 0 | -
COc1ccc(O)c(/C=N/NC(=S)Nc2cccc(S(=O)(=O)N(C)C)c2)c1 | 0 | 0 | 0 | 0 | -
Cc1ccccc1CN1C2=NCCN2c2ccccc21 | 0 | 0 | 0 | 0 | -
C#CCN1c2ccccc2Sc2cccnc21 | - | - | 0 | 17 | 0
COc1ccc2[nH]c(C(=O)N3CCC(CO)(Cc4cccc(C(F)(F)F)c4)CC3)c(C)c2c1 | - | - | 0 | 19 | 26
COC(=O)c1ccc(SCC(=O)NCc2ccccc2)c([N+](=O)[O-])c1 | - | - | 0 | 0 | -
CC1CCN(Cc2nnnn2CCCC(=O)NCCN2CCOCC2)CC1 | - | - | 0 | 0 | -
COC(=O)c1ccccc1Sc1snnc1C | 0 | 0 | 0 | 0 | -
COc1cccc(C(=O)Nc2ccccc2C(=O)NCC2CCCO2)c1 (centres undefined) | - | - | 0 | 0 | -
COc1cc2[nH]c(=O)n(CCCCCC(=O)N3CC=C(c4ccccc4)CC3)c(=O)c2cc1OC | 0 | 0 | 0 | 17 | 18
c1cncc(CNc2nc(-c3cccnc3)nc3ccccc23)c1 | - | - | 0 | 0 | -
O=C(CSc1ccc(Br)cc1)NCC(c1ccco1)N1CCCCC1 (centres undefined) | - | - | 0 | 0 | -
C=CCn1c(O)c(N=NC(=S)Nc2ccc(OC)cc2)c2ccccc21 | 0 | 0 | 0 | 30 | 33
COc1ccc(/C=C/C(=O)N2CCCc3ccccc32)cc1 | 0 | 0 | 0 | 0 | -
CCC(=O)Nc1cccc(-c2cnc3ccccc3n2)c1 | 0 | 0 | 0 | 0 | -
O=C(CN1CCN(C(=O)c2ccco2)CC1)Nc1cc(Cl)ccc1Cl | 0 | 0 | 0 | 82 | 85
SMILES | p97 inhibitor | DTT redox prof | LYPLA2 counter | LYPLA1 counter | LYPLA1 confirm
COc1ccc(S(=O)(=O)N2CCCC2)cc1C(=O)O | - | - | 0 | 0 | -
O=C(CNC(=O)C1COc2ccccc2O1)N/N=C/c1ccc(O)cc1O (centres undefined) | 0 | 0 | 0 | 0 | -
O=C(CC1C(=O)NCCN1Cc1ccc(-c2ccccc2)cc1)NCCCn1ccnc1 (centres undefined) | 0 | - | 0 | 0 | -
O=C(Nc1cccc([N+](=O)[O-])c1)c1cccc(C(=O)Nc2cccc([N+](=O)[O-])c2)c1 | 0 | - | 0 | 0 | -
Cc1ccc(-c2csc(-c3c[nH]c4ccccc34)n2)c(C)c1 | 0 | 0 | 0 | 0 | -
COCCn1c(=O)[nH]c2cc(C(=O)N3CCN(c4cccc(Cl)c4)CC3)ccc2c1=O | - | - | 0 | 52 | 0
Cc1c(C)n(C(=O)CN2CCN(c3ccccc3)CC2)c2ccccc12 | 0 | 0 | 0 | 0 | -
CC(=O)c1sc(C(C)(C)C)cc1NC(=O)CCC(=O)O | 0 | - | 0 | 0 | -
CC(OC(=O)c1nc(Cl)ccc1Cl)C(=O)NC1CCCCC1C (centres undefined) | - | - | 0 | 16 | 0
Cc1ccc(OCc2cc(C(=O)N(C)Cc3cnn(-c4ccccc4C)c3)no2)cn1 | - | - | 0 | 27 | 29
COc1cc(NC(=O)Cn2ncc3c2-c2ccccc2OC3)cc(OC)c1OC | 0 | 0 | 0 | 20 | 0

Screening data as filed in PubChem.
